# Measured values published in PubChem BioAssay (NCATS).
# Several values for one entry are separate records, joined by “and”; a condition that tells them apart may be missing. Identical values can stand only once. Records with an inconclusive call do not appear. A call without a number means that no potency is given here. A structure can be active in one record and inactive in another. Unmarked numbers belong to inactive results. Activity calls are given as the source filed them. Calls follow the shape of the dose curve; as a rule, active = well fitted inhibition curve with a large enough effect; inconclusive = small, poorly fitted or top-dose-only effect; inactive = flat fitted curve, though single readings scatter.
# Experiments:
# HEK293 = assay: Cytotoxic Profiling of Annotated Libraries Using Quantitative High-Throughput Screening (AID 1296008); conditions: Five cell lines viability, CellTiter-Glo ATP luminescence, 48-72 h; max response: stronger effect = lower value
# Procedure, shortened: (§1)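 Cells exposed to compounds for 48 or 72 hr at 37 degrees Celsius. Viability read as ATP-coupled luminescence with CellTiter-Glo after 10 min at room temperature.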
# HaCat [1] = assay: as above; conditions: Five cell lines viability, CellTiter-Glo ATP luminescence, 48-72 h; max response: stronger effect = lower value
# Procedure, shortened: as §1
# KB-3-1 = assay: as above; conditions: Five cell lines viability, CellTiter-Glo ATP luminescence, 48-72 h; max response: stronger effect = lower value
# Procedure, shortened: as §1
# NIH3T3 = assay: as above; conditions: Five cell lines viability, CellTiter-Glo ATP luminescence, 48-72 h; max response: stronger effect = lower value
# Procedure, shortened: as §1
# HACAT [2] = assay: qHTS assay to identify novel small-molecules to repurpose for Merkel cell carcinoma treatment (AID 1296009); conditions: MCC and control cell lines, CellTiter-Glo viability, 72 h; series mostly up to 44.8 µM
# Procedure, shortened: (§2)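 CellTiter-Glo luminescence after 72 hr compound exposure at 37 degree celsius gave cell viability. Libraries NPC and MIPE were run as 8- and 11-point dose responses; RLUs normalized to DMSO (negative) and no-cell (cytotoxicity) controls.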
# HEK293T = assay: as above; conditions: MCC and control cell lines, CellTiter-Glo viability, 72 h
# Procedure, shortened: as §2
# MCC-13 = assay: as above; conditions: MCC and control cell lines, CellTiter-Glo viability, 72 h; series mostly up to 46 µM
# Procedure, shortened: as §2
# MKL-1 = assay: as above; conditions: MCC and control cell lines, CellTiter-Glo viability, 72 h; series mostly up to 46 µM
# Procedure, shortened: as §2
# MKL-2 = assay: as above; conditions: MCC and control cell lines, CellTiter-Glo viability, 72 h; series mostly up to 46 µM
# Procedure, shortened: as §2
# MCC-26 = assay: as above; conditions: MCC and control cell lines, CellTiter-Glo viability, 72 h; series mostly up to 46 µM
# Procedure, shortened: as §2
# [3] = at 44.8 µM (top of the series) unless noted
# Also: nearly all actives have a fitted effect of over 60% in size.
# Potency is read from the fitted curve at half-maximal effect.
Structure (SMILES),max response (HEK293),outcome (HEK293),outcome (HaCat [1]),max response (KB-3-1),max response (NIH3T3),outcome (HACAT [2]),outcome (HEK293T; [3]),Potency (MCC-13),Potency (MKL-1),Potency (MKL-2),Potency (HEK293),max response (HaCat [1]),Potency (MCC-26),outcome (NIH3T3),outcome (HEK293T; at 17.4 µM (top of the series)),outcome (HEK293T; at 44.8 µM (top of the series)),outcome (KB-3-1),Potency (NIH3T3)
N[C@@H](Cc1c[nH]c2ccc(O)cc12)C(=O)O,2.68%,inactive,inactive,5.77% and -8.69%,-0.603% and 4.53%,inactive,inactive,inactive,inactive,inactive,,,,,,,,
COc1cc2c(c(OC)c1OC)-c1ccc(OC)c(=O)cc1[C@@H](NC(C)=O)CC2,-105%,,,,-60%,,,0.0118 µM (active),,inactive,0.0188 µM (active),-4.55% and -18.6%,inactive,,,,,
NCCS(=O)(=O)O,-1.38%,inactive,inactive,,0.192%,inactive,inactive,inactive,inactive,inactive,,,,inactive,,,,
CC1(C)O[C@H]2CC(=O)OC[C@]23[C@H]2CC[C@@]4(C)[C@H](c5ccoc5)OC(=O)[C@H]5O[C@]54[C@]2(C)C(=O)C[C@@H]13,-8.07%,inactive,inactive,,-0.469% and 1.76%,inactive,,inactive,inactive,inactive,,-5.81%,inactive,inactive,inactive,inactive,,
COc1ccc2c(c1)c(CC(=O)O)c(C)n2C(=O)c1ccc(Cl)cc1,-16.4%,inactive,inactive,0.589% and -8.59%,-1.64% and 1.2%,inactive,inactive,inactive,inactive,inactive,,-5.33%,inactive,,,,,
Cc1cc(C(C)(C)C)c(O)c(C)c1CC1=NCCN1,-3.25%,,inactive,1.72% and -15.7%,3.71%,inactive,,inactive,inactive,inactive,9.35 µM (active),-9.17% and -0.1%,inactive,inactive,,,,
CC1COc2c(N3CCN(C)CC3)c(F)cc3c(=O)c(C(=O)O)cn1c23 (stereo unspecified),-5.36%,inactive,inactive,21.2%,-0.0145%,inactive,inactive,inactive,inactive,inactive,,,inactive,inactive,,,inactive,
COc1ccccc1OCC(O)CN1CCN(CC(=O)Nc2c(C)cccc2C)CC1 (stereo unspecified),1.75%,inactive,inactive,4.47% and -3.97%,-5.09%,inactive,inactive,inactive,inactive,inactive,,-0.555%,inactive,inactive,,,,
Nc1ccn([C@H]2CC[C@@H](CO)O2)c(=O)n1,,inactive,inactive,-19.7%,-7.7% and 2.02%,inactive,inactive,inactive,inactive,inactive,,-8.68%,inactive,,,,inactive,
COc1ccc2[nH]cc(CCNC(C)=O)c2c1,0.212%,inactive,inactive,5.26% and 4.62%,1.71%,inactive,inactive,inactive,inactive,inactive,,-2.62%,inactive,inactive,,,,
C[C@](N)(Cc1ccc(O)c(O)c1)C(=O)O,-6.72%,inactive,inactive,,4.4%,inactive,inactive,inactive,inactive,inactive,,-5.55%,inactive,,,,,
Cn1cnc2c1c(=O)[nH]c(=O)n2C,1.79%,,inactive,,1.38%,inactive,,inactive,inactive,inactive,9.35 µM (active),,,,,,,26.4 µM (active)
NS(=O)(=O)c1cc2c(cc1Cl)NCNS2(=O)=O,,inactive,inactive,23% and 9.86%,-2.86% and -1.17%,inactive,inactive,inactive,inactive,inactive,,0.753%,inactive,,,,,
